{"source": "PubChem BioAssay AID2402", "about": "(Southern Research Specialized Biocontainment Screening …, 2010)", "note": "Entries with a potency or affinity are not part of this list. The source made the active and inactive calls.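 Rule for the calls: active = viability below 70% at one or more tested doses; inactive = viability above 70% at every dose tested.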", "data": [{"experiment": "Vero cell viability after compound exposure – synthesized analogs, set II, cytotoxicity control for West Nile virus antiviral project, SAR follow-up (AID 2402)", "settings": "Vero E6 viability, CellTiter-Glo, 72 h; series mostly up to 100 µM", "values": [{"compound": "Nc1ccc2nc3n(c(=O)c2c1)CCC3", "outcome": "inactive"}, {"compound": "Cc1ccc2nc3n(c(=O)c2c1)CCC3", "outcome": "inactive"}, {"compound": "Cc1cc(OC(=O)c2c(F)cccc2F)n(Cc2ccccc2)n1", "outcome": "inactive"}, {"compound": "O=C(CSc1nc2ccccc2c(=O)n1-c1ccccc1)Nc1ccc2c(c1)CCC2", "outcome": "inactive"}, {"compound": "Cc1cccc2c(=O)n3c(nc12)CCC3", "outcome": "inactive"}, {"compound": "COc1ccccc1NC(=O)CSc1nc2ccccc2c(=O)n1-c1ccc(F)cc1", "outcome": "inactive"}, {"compound": "O=[N+]([O-])c1ccc2c(c1)C(O)N1CCCC1=N2", "note": "(stereo not given)", "outcome": "inactive"}, {"compound": "O=c1c2cccc(Cl)c2nc2n1CCC2", "outcome": "inactive"}, {"compound": "CC(=O)Nc1ccc2nc3n(c(=O)c2c1)CCC3", "outcome": "inactive"}, {"compound": "Cc1cccc2nc3n(c(=O)c12)CCC3", "outcome": "inactive"}, {"compound": "O=C(CSc1nc2ccccc2c(=O)n1-c1ccc(F)cc1)Nc1ccc2c(c1)OCCO2", "outcome": "inactive"}, {"compound": "OC1c2cc(I)ccc2N=C2CCCN21", "note": "(stereo not given)", "outcome": "inactive"}, {"compound": "COc1ccc(NC(=O)CSc2nc3ccccc3c(=O)n2-c2ccc(F)cc2)cc1", "outcome": "inactive"}, {"compound": "O=c1c2c(F)cccc2nc2n1CCC2", "outcome": "inactive"}, {"compound": "CC1(O)c2cc(Br)ccc2N=C2CCCN21", "note": "(stereo not given)", "outcome": "inactive"}]}]}
